Assay outcomes: PubChem, SRMLSC
Compounds with a hit are over-represented: about 6.6% of the library has one in this group of screens.
DPM-DC inhibit = blocks S. pneumoniae diphosphomevalonate decarboxylase; purified DPM-DC, PK/LDH coupled NADH fluorescence; AID 556; actives 0.49% (n = 65,000); calls only at 10 µM;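 active means the 320 compounds with the highest percent inhibition in the single-dose primary screen, excluding strongly autofluorescent ones, cut at about 32% in these data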;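 further: kinetic rate of NADH fluorescence loss reporting ADP formed by the decarboxylase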
Spn MK inh = S. pneumoniae mevalonate kinase inhibition. purified MK, PK/LDH-coupled NADH absorbance 340 nm. inhibition, % at 10 µM. actives 0.48% (n = 65,000). AID 555;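 active means ranked among the strongest by inhibition in the single 10 µM screen, a fixed top-ranked set picked for dose follow-up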
PMK inhibit = inhibitors of Streptococcus pneumoniae phosphomevalonate kinase; purified PMK, PK/LDH-coupled NADH absorbance 340 nm; inhibition, % at 10 µM; actives 0.49% (n = 65,000); AID 539;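 active means top-ranked compounds by inhibition in the single 10 µM screen, taking a fixed number of the strongest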;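 further: 0% = full reaction with DMSO carrier and 100% = background rate without enzyme reaction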
Fluor 339 460 = intrinsic fluorescence of library compounds, ex339/em460 – biochemical, MLSMR library, data from DPM-DC assay, artefact control, profiling panel. actives 5.5% (n = 65,000). fluorescence fold increase at 10 µM. compound autofluorescence, ex339/em460 nm, NADH buffer; stronger effect = higher value; 1 = no-compound wells, NADH background;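 active means at 10 µM, mean starting fluorescence two-fold or more over control wells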;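 further: signal is the first read of a kinetic run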
NADH coupling = inhibitors of enzymes used to reach an NAD/NADH endpoint. coupled PK/LDH NADH assays, four targets. IC50, µM (top dose mostly 10 µM), for the others: at the highest dose inhibition. actives 0.02% (n = 65,000). AID 774;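 active means single-dose screening hits from any of four coupled enzyme assays that gave an IC50 when retested across doses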;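 further: the DPM-DC format reads NADH fluorescence rather than 340 nm absorbance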
* = called active by the depositor; i = inactive; · = no result given; + = active, no number.

SMILES	DPM-DC inhibit	Spn MK inh	PMK inhibit	Fluor 339 460	NADH coupling
Cn1cc(SCC(=O)N2CCN(c3ccccc3)CC2)c2ccccc21	i	8	0	1.1	3%
CCOc1nc(Nc2ccc(-c3nc4ccccc4o3)cc2)nc(N2CCOCC2)n1	·	0	8	4.8*	4%
COCCCNC(=O)CCC(=O)Nc1ccc2nc(N3CCOCC3)cc(C)c2c1	·	9	8	4.7*	9%
Cc1[nH]c2ccccc2c1C(=O)CN1CCCCC1CCO (stereo unspecified)	i	6	14	1	7%
CC1(C)CC(=O)C=C(NCCc2ccc(S(N)(=O)=O)cc2)C1	i	5	11	1.1	5%
OCCCc1nc2n(n1)C(c1ccccc1Cl)C=C(c1cccs1)N2 (stereo unspecified)	·	0	7	3.8*	4%
CC1(C(=O)N(c2ccccc2)C(C(=O)NC2CCCC2)c2ccccn2)CC(=O)N=C2C=CC=CN21 (stereo unspecified)	·	7	16	4.7*	12%
COc1cccc(NC(=O)c2cn(C)c(=O)c3cc(OC)c(OC)cc23)c1	i	0	11	1.1	4%
Cc1ccc(Cl)cc1N1CCN(C(=O)c2cc3c(=O)n(C)c4ccccc4c3n2C)CC1	i	9	12	1.1	8%
COC(=O)c1[nH]c2cc(OC)ccc2c1NC(=O)CCN1CCN(Cc2ccc3c(c2)OCO3)CC1	i	5	6	1.4	4%
COc1ccc(N2C(=O)C3CCCN3C2c2ccc(F)cc2)cc1Cl (stereo unspecified)	i	0	13	1.1	2%
CCN(CCCNS(=O)(=O)c1ccc2c(c1)CCN2C(C)=O)c1cccc(C)c1	i	5	5	1.1	3%
O=C(NCc1cccs1)C1CCCN(S(=O)(=O)c2cccs2)C1 (stereo unspecified)	i	0	7	1.2	2%
O=C(Nc1ccc(F)cc1F)c1cc2ncc(Br)cn2n1	i	6	2	1.1	5%
O=C1Nc2ccc(S(=O)(=O)N3CCOCC3)c3cccc1c23	·	4	0	4*	2%
Cc1ccc(-c2nc3ncccn3c2NC(=O)C2CC2)cc1	·	2	4	5*	3%
CCOc1ccc2[nH]c(=O)c(CN(Cc3ccco3)Cc3nnnn3Cc3ccccc3)cc2c1	i	9	1	2*	4%
Cc1cc2nn(-c3ccccc3)nc2cc1NC(=O)c1cccs1	i	1	1	1.3	1%
N#Cc1nc(-c2ccco2)oc1NCc1cccnc1	i	16	20	2.1*	19%
COC(=O)c1c(C(=O)OC)n(CCCN)c2ccc(C)cc12	·	5	0	2.4*	4%
CCN(CC)CCCNC(=O)c1ccccc1C	i	7	6	1.2	4%
COC(=O)c1ccccc1NC(=O)c1cc2ncc(Br)cn2n1	i	13	5	2.1*	10%
CN1CCN(S(=O)(=O)c2ccc(Cc3ccc(S(=O)(=O)N4CCN(C)CC4)cc3)cc2)CC1	i	0	9	1.1	3%
COC(=O)c1cc(NCc2c(F)cccc2Cl)ccc1N1CCOCC1	+	4	10	2.6*	16%
COCCCNC(=O)CCS(=O)(=O)Cc1ccc(C)cc1	i	6	12	1.1	6%
SMILES	DPM-DC inhibit	Spn MK inh	PMK inhibit	Fluor 339 460	NADH coupling
COc1ccc(-c2nc(C#N)c(NCc3ccccc3Cl)o2)cc1OC	·	9	17	4*	13%
CCOC(=O)C1CCN(C(=O)Nc2ccccc2Cl)CC1	i	8	0	1.1	3%
COc1ccc(Cn2c(C)nc3oc4cc(OC)ccc4c(=O)c3c2=O)cc1	i	6	0	1.1	2%
Nc1c(S(=O)(=O)c2ccccc2)c2nc3ccccc3nc2n1/N=C/c1ccco1	i	2	10	1.8	7%
COc1ccc(C2C(C#N)=C(N)Oc3n[nH]c(C)c32)cc1Cn1nnc2ccccc21 (stereo unspecified)	i	14	24	1.1	13%
CCOC(=O)c1ccc2[nH]c(C)cc(=O)c2c1	·	5	2	2.1*	4%
CCOc1ccccc1-c1nc2c([nH]1)c(=O)n(C)c(=O)n2C	i	0	9	2.9*	8%
CN1C(=O)c2ccccc2C(C(=O)O)C1c1cn(C)c2ccccc12 (stereo unspecified)	i	7	13	1.1	7%
Cc1ccc(CCNC(=O)Cn2cccc2)cc1	i	7	14	1	2%
Cc1ccc(S(=O)(=O)N2CCCC(C(=O)NCC3COCCO3)C2)cc1 (stereo unspecified)	i	3	1	1.1	1%
Cc1cc(C)c2c(n1)nn1c(N3CCN(c4ccccc4C)CC3)cc(C)nc21	·	12	7	2.8*	7%
O=C(c1cccnc1)N1CCN(C(=O)c2ccccc2F)CC1	i	9	6	1.1	2%
CCOC(=O)c1ccc2[nH]c(C)c(CCC(C)=O)c(=O)c2c1	·	8	2	2.1*	5%
CCOC(=O)c1cc(-c2ccc3c(c2)OCCO3)nc2c1c(C)nn2CCC#N	·	0	11	4.9*	6%
COc1ccc(-c2oc3ncn(CCN4CCOCC4)c(=N)c3c2-c2ccc(OC)cc2)cc1	i	10	16	1.5	6%
COc1ccc(C2C3=C(CC(C)(C)CC3=O)Nc3n[nH]c(C)c32)cc1 (stereo unspecified)	·	4	0	2.3*	2%
CCN=C1Cn2c(nc3scc(-c4ccccc4)c3c2=O)CN1CC	i	0	4	2.4*	4%
CCOC(=O)c1cnc(SCC(=O)c2ccccc2)nc1N	i	0	0	1.1	0%
CCOC(=O)c1c(NC(=O)c2ccco2)sc2c1CCCC2	·	7	10	2.1*	9%
Cc1cc(C)n2nc3nc(N4CCCCC4)nc(-c4ccco4)c3c2n1	+	0	20	2.1*	10%
CCCS(=O)(=O)Nc1cc(C(F)(F)F)ccc1OCCOC	i	9	9	1.1	6%
Cc1cc(C)n2nc(SCC(=O)c3cc(C)n(-c4cc(C)on4)c3C)nc2n1	i	0	20	1.1	7%
COc1ccc(-c2nc(-c3ccncc3)no2)cc1OC	i	0	13	1.1	5%
CCN(CC(=O)Nc1ccc2c(c1)OCCO2)c1nc(-c2cccnc2)nc2ccccc12	i	7	23	1.1	15%
COc1ccc2nc3c(cc2c1)c(NC(=O)C1CCCO1)nn3CC(C)C (stereo unspecified)	·	9	7	3.7*	8%
CC(C)(C)NCc1cccn1-c1sc2c(c1C#N)CCCC2	i	49*	0	1.1	16%
CCOC(=O)C1CCCN(C(=O)c2cnn3c(C(F)F)cc(-c4ccc(C)cc4)nc23)C1 (stereo unspecified)	i	6	4	2.3*	8%
CCn1cc(SCC(=O)NCC2CCCO2)c2ccccc21 (stereo unspecified)	i	6	16	1.1	3%
CCn1cc(C(=O)Nc2nncs2)c(=O)c2cc(F)c(N3CCN(C(=O)c4ccco4)CC3)cc21	i	5	19	2.4*	15%
CC1(c2ccccn2)Nc2ccccc2-c2nc3ccccc3n21 (stereo unspecified)	·	2	5	3.8*	4%
